The record followed here is PubChem BioAssay AID602323 (The Scripps Research Institute Molecular Screening Center, 2012).

Unmarked numbers belong to inactive results. No rule for the calls is given here.

Broadly, the inhibition is the relative decrease from the control value, in per cent.

The test system of this assay is 80kDa SH. Nature of the assay: serine hydrolase inhibition in mouse brain membranes, late-stage follow-up, selectivity assay for DAGLb inhibitor project, biochemical, gel-based competitive ABPP, fluorescence, set 2 (AID 602323). Conditions: mouse brain membrane, at 1 µM, active compounds read high.

As for `O=C(N1CCCCC1Cc1ccccc1)n1cc(-c2ccc(-c3ccccc3)cc2)nn1` (stereo unspecified), the inhibition was 10%.
